# Data from PubChem BioAssay (NCATS).
# Values joined by “and” are separate entries in the source; they are usually repeats but may differ in a detail not shown here. Equal entries are not always repeated. Active and inactive are the calls of the source. How the calls were made is not given here. Numbered stars: 1 amine (or outer) side, 2 acyl side, 3 side chain; on linkers, the order of the positions; unused ones are H or OH. Bridge positions count the residues as written; N and C are the ends. Square brackets hold non-standard residues; d marks the D form. Peptide text beside a SMILES is read from it. I, II: the chains in the order shown. ξ: configuration not given here. Actinocin(9to1) = Cc1c2oc3c(C)ccc(C(=O)[*:1])c3nc-2c(C(=O)[*:2])c(N)c1=O; ξNMeV = CNC(C(=O)O)C(C)C; ξV = CC(C)C(N)C(=O)O; Sar = CNCC(=O)O
# Legend:
# [1] = Immunotoxin (HA22) sensitization/mitigation study. Vehicle arm (PBS) (AID 1159510)
# [2] = Immunotoxin (SS1P) sensitization/mitigation study. Vehicle arm (DMEM) (AID 1159513)
# Potency means the concentration at half of the fitted maximal effect.
Structure (SMILES),Potency [1],Potency [2]
CC(C)c1ccc(Cn2ccc3c4c(N)nc(NC5CC5)nc4ccc32)cc1,3.32 µM (active),0.935 µM (active)
C[C@@H](Oc1cc(-c2cnn(C3CCNCC3)c2)cnc1N)c1c(Cl)ccc(F)c1Cl,16.6 µM (active),18.7 µM (active)
Cc1ccc(C(N)=O)cc1Nc1nccc(-c2cn(C(C)C)c3cnccc23)n1,2.64 µM (active),7.43 µM (active)
Cc1cc(SCc2sc(-c3ccc(C(F)(F)F)cc3)nc2C)ccc1OCC(=O)O,inactive,inactive
Nc1ccccc1NC(=O)c1ccc(CNc2nccc(-c3cccnc3)n2)cc1,0.132 µM (active),0.187 µM (active)
Cc1nc(N)sc1-c1ccnc(Nc2ccc(N3CCOCC3)cc2)n1,5.9 µM (active),18.7 µM (active)
O=C(C=Cc1c(C(=O)O)[nH]c2cc(Cl)cc(Cl)c12)Nc1ccccc1,inactive,inactive
Cn1cc(-c2[nH]c3cc(NC(=O)[C@H](N)C4CCCCC4)cc4c3c2C=NNC4=O)cn1,0.59 µM (active),1.87 µM (active)
Nc1ccccc1NC(=O)c1ccc(CNC(=O)OCc2cccnc2)cc1,0.526 µM (active),5.9 µM (active)
CN([C@@H](Cc1ccc(OS(=O)(=O)c2cccc3cnccc23)cc1)C(=O)N1CCN(c2ccccc2)CC1)S(=O)(=O)c1cccc2cnccc12,inactive,inactive
O=C(C1CC1)N1CC[C@@H](Cn2c(-c3ccc(-c4ccc5occc5c4)cc3)nc3cnccc32)C1,20.9 µM (active),16.6 µM (active)
CCNC(=O)c1noc(-c2cc(C(C)C)c(O)cc2O)c1-c1ccc(CN2CCOCC2)cc1,0.0015 µM (active),0.0021 µM (active)
CC1(C)SCCN(S(=O)(=O)c2ccc(OCC#CCO)cc2)[C@@H]1C(=O)NO,inactive,inactive
Cc1[nH]nc2ccc(-c3cncc(OC[C@@H](N)Cc4ccccc4)c3)cc12,1.18 µM (active),1.32 µM (active)
CCCS(=O)(=O)Nc1ccc(F)c(C(=O)c2c[nH]c3ncc(Cl)cc23)c1F,20.9 µM (active),16.6 µM (active)
Nc1cc(C(F)(F)F)c(-c2cc(N3CCOCC3)nc(N3CCOCC3)n2)cn1,1.05 µM (active),0.935 µM (active)
O=C(NC1CCNCC1)c1[nH]ncc1NC(=O)c1c(Cl)cccc1Cl,37.2 nM (active) and 105 nM (active),29.6 nM (active) and 83.3 nM (active)
COc1ccc(-c2oc3cc(OC)ccc3c2C(=O)c2ccc(C#N)cc2)cc1,inactive,inactive
Cc1cc(C=c2sc3nc4ccccc4n3c2=O)c(C)n1-c1ccccc1,18.7 µM (active),9.35 µM (active)
CCC1(O)CC2CN(CCc3c([nH]c4ccccc34)[C@@](C(=O)OC)(c3cc4c(cc3OC)N(C=O)[C@H]3[C@](O)(C(=O)OC)[C@H](OC(C)=O)[C@]5(CC)C=CCN6CC[C@]43[C@@H]65)C2)C1 (some centres undefined),0.0017 µM (active),0.0033 µM (active)
c1cc(-c2cnn3cc(-c4ccc(OCCN5CCCCC5)cc4)cnc23)ccn1,2.64 µM (active),16.6 µM (active)
c1ccc(-c2nn3c(c2-c2ccnc4cc(OCCN5CCOCC5)ccc24)CCC3)nc1,26.4 µM (active),inactive
COC(=O)c1ccc2c(C(=Nc3ccc(N(C)C(=O)CN4CCN(C)CC4)cc3)c3ccccc3)c(O)[nH]c2c1,0.209 µM (active),1.18 µM (active)
CC1CC(C)C(=O)C(C(O)CC2CC(=O)NC(=O)C2)C1 (centres undefined),0.054 µM (active),0.191 µM (active)
"Cc1c2oc3c(C)ccc(C(=O)N[C@@H]4C(=O)NC(C(C)C)C(=O)N5CCC[C@H]5C(=O)N(C)CC(=O)N(C)C(C(C)C)C(=O)O[C@@H]4C)c3nc-2c(C(=O)N[C@@H]2C(=O)NC(C(C)C)C(=O)N3CCC[C@H]3C(=O)N(C)CC(=O)N(C)C(C(C)C)C(=O)O[C@@H]2C)c(N)c1=O (some centres undefined) (I: T[ξV]P[Sar][ξNMeV] / II: T[ξV]P[Sar][ξNMeV]; ester I:1-I:C, II:1-II:C; linker I:N-II:N via Actinocin(9to1))",0.0332 µM [activator] (active),0.003 µM (active)
OCCC#Cc1nc(-c2ccc(F)cc2)c(-c2ccncc2)n1CCCc1ccccc1,23.5 µM (active),18.7 µM (active)
Cc1c(C(=O)Nc2ccc(N3C[C@@H](C)O[C@@H](C)C3)nc2)cccc1-c1ccc(OC(F)(F)F)cc1,20.9 µM (active),23.5 µM (active)
